Source: PubChem BioAssay
ATXN viability = viability counter-screen for ATXN expression inhibitors; S2 cells (HEK-293 line with an ATXN2-luciferase reporter) viability, CellTiter-Fluor protease fluorescence, 24 h; Potency, µM (titrated, usually from 56.7 µM), usual class: cytotoxic; hit rate 0.49% among 400,000; further: nearly all actives have a fitted effect of over 40% in size
ATXN2 expr inh = reduces ATXN2 reporter expression in HEK-293 cells. HEK-293 ATXN2-luciferase reporter, luminescence, 24 h. Potency, µM (top dose mostly 57 µM), for the others: at the highest dose activity change, negative = inhibition, usual class: inhibitors. hit rate 0.72% among 360,000; further: on the % scale 0 is the no-effect control and ±100 the full control effect; nearly all actives have a fitted effect of over 55% in size
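ATXN2-luciferase reporter cells (luciferase flanked by upstream and downstream ATXN2 gene portions) were treated 24 h at 37 °C with compounds at up to 57 uM. SteadyGlo luminescence gave expression; GF-AFC fluorescence gave viability.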
HT1080-NT tox = kills 2HG-producing HT-1080-NT fibrosarcoma cells. HT-1080-NT fibrosarcoma viability, CellTiter-Glo ATP luminescence, 48 h. Potency, µM (doses to about 46.1 µM), inactives show at the top dose activity, negative = less viability, actives largely listed as cytotoxic. hit rate 1.6% among 360,000. AID 686970;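 further: NT is the 2HG producing partner of a matched IDH1 knockdown line; 0% = DMSO-treated cells and -100% = media-only wells without cells; nearly all actives have a fitted effect of over 55% in size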
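A 48-hour cytotoxicity screen used HT-1080-NT cells plated 2 hours before compound delivery. ATP-based CellTiter-Glo luminescence measured viability, normalized to DMSO and no-cell controls.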
HT1080 IDH1KD tx = kills HT-1080 cells with IDH1 knockdown | HT-1080 IDH1 knockdown viability, ATP luminescence, 48 h | Potency, µM (highest dose often 46.1 µM), for the others: top-dose activity, negative = toxicity, hits mostly cytotoxic | hit rate 2% among 360,000 | AID 686971;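 further: 0% = DMSO wells and -100% = cell-free medium wells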
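CellTiter-Glo luminescence after 48 h compound exposure at 37 degrees C of IDH1-knockdown HT-1080 cells in 5% FBS RPMI. %Activity scaled between DMSO wells and cell-free media wells, with curves fitted and assigned curve classes.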
HepG2 viability = kills HepG2 cells in TGF-b inhibitor counter-screen. Potency, µM (titrated, usually from 46.1 µM), for inactives: at the highest dose activity change, negative = cytotoxicity, hits mostly cytotoxic. AID 588856. HepG2 CAGA-GFP viability, ATP luminescence, 18 h. hit rate 0.76% among 410,000
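HepG2 CAGA-GFP cells (1000/well, DMEM with 1% FBS) received compound, then TGF-beta at 500 pg/mL final, and were incubated 18 hours at 37 degrees C. Viability was read by CellTiter-Glo luminescence. Media-only wells were set as complete cell-killing and DMSO as no toxicity.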
TGFb inhibitor = blocks TGF-b signaling. Potency, µM (titrated, usually from 46.1 µM), for inactives: at the highest dose activity, negative = inhibition, hits mostly inhibitors. AID 588855. HepG2 CAGA-GFP TGF-b/SMAD3 reporter, GFP fluorescence, 18 h; TGF-beta stimulated, 500 pg/mL final. hit rate 1.2% among 410,000; further: on the % scale 0 is the no-effect control and ±100 the full control effect; nearly all actives have a fitted effect of over 65% in size
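First, reporter cells (HEPG2 CAGA-GFP) rested 2 h at 37 degrees C. Next, compounds were pinned in and TGF-beta added to 500 pg/mL final. After 18 h, GFP was imaged per cell and summed per well.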
An asterisk follows results filed as active; i = inactive; ? = inconclusive; . = not tested or not shown; ! = not active in a repeat. Shown are actives, neighbours in structure and some others; about 3.8% of the full set was active somewhere. The call rests on the fitted dose curve; in most records, active means well fitted curve in the direction sought with a large enough effect; inconclusive means small, poorly fitted or top-dose-only effect, or another doubt; inactive means no such curve, though single readings can be large; an effect the other way counts as inactive or inconclusive. Potency means the concentration at half of the fitted maximal effect.

SMILES	ATXN viability	ATXN2 expr inh	HT1080-NT tox	HT1080 IDH1KD tx	HepG2 viability	TGFb inhibitor
COc1cc(C2c3cc4c(cc3OC(C)(N3CCCC3)C2C)OCO4)cc(OC)c1OC (configuration not stated)	?	9%	?	?	-3%	-15%
COc1ccc(C(=O)Nc2ccc(C(=O)Nc3cccc(C)c3)cc2)cc1	10µM*	?	-28%	-7%	3%	-2%
Cc1ccc(-n2cc(CN3CCNC(=O)CC3)c(-c3ccc(F)cc3)n2)cc1	i	0%	-1%	-26%	4%	-11%
CCN(CC)c1cc2c(cc1F)c(=O)c(S(=O)(=O)c1ccccc1)cn2Cc1ccccc1	.	.	.	.	-3%	-5%
Cc1ccc2c(C(=O)CN3CCSCC3)c(C)[nH]c2c1	i	2%	1%	-2%	-5%	7%
N#C/C(=N\Nc1cccc(C(F)(F)F)c1)C(=O)c1csc(-c2cccnc2)n1	25µM*	?	-9%	?	-26%	?
CC1(C)CC(=O)C(N=Nc2ccc(C(F)(F)F)cc2[N+](=O)[O-])=C(O)C1	?	?	11%	12%	-57%	13µM*
NC(Cc1ccc(C(F)(F)F)cc1)c1csc(Nc2ccc(S(N)(=O)=O)cc2)n1 (configuration not stated)	?	?	21µM*	?	-74%	?
O=C(NNC(=O)C1CCC1)c1ccc(Br)cc1	i	4%	28%	14%	-6%	11%
O=C(COc1ccccc1C(=O)Nc1ccccc1)Nc1ccccc1Br	.	.	.	.	-5%	-25%
COc1ccc(S(=O)(=O)N2CCOCC2)cc1NC(=O)CCNC(=O)c1ccc(Cl)cc1	i	6%	21µM*	?	9%	10%
N#C/C(=C1\SCC(c2ccccc2Cl)S1)n1ccnc1 (configuration not stated)	i	-4%	.	.	.	.
N=C1SC(=Cc2ccc(-c3ccc4c(c3)C(=O)NC4=O)o2)C(=O)N1c1ccc(Br)cc1	.	-12%	.	.	.	.
Cc1cccc(C)c1NC(=O)c1nc(S(=O)(=O)Cc2ccccc2)ncc1Cl	?	?	16µM*	8.2µM*	-178%	11µM*
Cc1cccc(CCNC(=O)c2nc(-c3ccc(Cl)cc3)n3c2CCCCC3)c1	?	-39%	.	.	2%	?
C#CC(=O)N(c1cc(OC)ccc1OC)C(C(=O)NC1CCCC1)c1cccs1 (configuration not stated)	32µM*	?	0.073µM*	0.73µM*	-83%	?
Cc1sc2ncnc(Sc3nnnn3-c3ccccc3)c2c1C	32µM*	16µM*	10µM*	7.1µM*	10µM*!	13µM*!
CC(=O)CCC(=O)N1CCC(n2c(C3CCCO3)nc3cc(C(F)(F)F)ccc32)CC1 (configuration not stated)	i	.	.	.	.	.
COc1ccc(/C=C/C(=O)Nc2ccc3nc4c(c(Nc5ccc(OC)c(OC)c5)c3c2)CCCC4)cc1	.	.	.	.	5µM*	4.5µM*
C[C@H](CN1CCCC1)C(=O)c1ccc(C(F)(F)F)cc1	i	1%	.	.	.	.
CC(=O)Oc1ccc2nonc2c1OC(C)=O	.	.	.	.	-3%	-13%
COc1cc(C)cc(C(=O)C=Cc2ccccc2)c1O	i	-3%	23µM*	?	-55%	?
CSc1cccc(NC(=S)N(CCCN2CCCC2)Cc2cccs2)c1	i	-13%	?	?	-1%	-7%
CSc1nc(N(C)NC(=O)c2ccc(Cl)cc2)c2ccccc2n1	?	-12%	0.73µM*	?	-17%	?
O=C(Nc1ccc(SC(F)F)cc1)c1ccc2c(=O)n3c(nc2c1)CCC3	i	-21%	3.3µM*	-26%	-4%	-20%
CCc1ccc(CN(Cc2ccco2)c2cnc(S(C)(=O)=O)nc2C(=O)Nc2ccccc2Cl)cc1	i	16%	.	.	-24%	7.9µM*
